In all, about 5,500 compounds went through this assay and about 2,000 (36%) were called active. Roughly 18% stayed inconclusive and do not appear here. No stated cut-off is given here; in the data, active means normalized growth mostly below about 0.91 (no sharp cut-off); inconclusive means no clear call, values can overlap the other calls; inactive means mostly above about 0.92. The list shows a part of the results.
Assay: chemical genetic growth profiling, strain panel (AID 1159580);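 further: tested at 20 µM; growth read once vehicle control cultures reached saturation at 30 °C; 1 = growth at the plate median or of vehicle wells; lower values mean less growth of the strain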
Settings: growth OD

Measured: normalized growth

CC(=O)OC1CC(O)C(C)(C)C2CC(=O)C3(C)C(CCC4(C)C(c5ccoc5)OC(=O)C5OC543)C12C (stereo not given)
inactive: S. cerevisiae deletion strains, locus YAL013W, strain DEP1, active compounds read low 0.996 | S. cerevisiae deletion strains, locus YBR021W, strain FUR4, active compounds read low 0.947 | S. cerevisiae deletion strains, locus YBR229C, strain ROT2, active compounds read low 0.994 | S. cerevisiae deletion strains, locus YCL029C, strain bik1, active compounds read low 0.987 | S. cerevisiae deletion strains, locus YDL035C, strain GPR1, active compounds read low 0.988 | S. cerevisiae deletion strains, locus YDL074C, strain BRE1, active compounds read low 0.945 | S. cerevisiae deletion strains, locus YDL101C, strain DUN1, active compounds read low 0.992 | S. cerevisiae deletion strains, locus YDL134C, strain PPH21, active compounds read low 1.02 | S. cerevisiae deletion strains, locus YDL185W, strain tfp1, active compounds read low 0.995 | S. cerevisiae deletion strains, locus YDL192W, strain arf1, active compounds read low 0.971 | S. cerevisiae deletion strains, locus YDR101C, strain arx1, active compounds read low 0.974 | S. cerevisiae deletion strains, locus YDR150W, strain NUM1, active compounds read low 1.01 | S. cerevisiae deletion strains, locus YDR162C, strain NBP2, active compounds read low 1.01 | S. cerevisiae deletion strains, locus YDR318W, strain mcm21, active compounds read low 1.01 | S. cerevisiae deletion strains, locus YDR388W, active compounds read low 0.998 | S. cerevisiae deletion strains, locus YDR502C, strain sam2, active compounds read low 0.991 | S. cerevisiae deletion strains, locus YEL061C, strain CIN8, active compounds read low 1 | S. cerevisiae deletion strains, locus YER110C, active compounds read low 0.985 | S. cerevisiae deletion strains, locus YER155C, strain BEM2, active compounds read low 0.992 | S. cerevisiae deletion strains, locus YER167W, strain BCK2, active compounds read low 0.996 | S. cerevisiae deletion strains, locus YGL078C, strain dbp3, active compounds read low 0.968 | S. cerevisiae deletion strains, locus YGL086W, strain mad1, active compounds read low 0.978 | S. cerevisiae deletion strains, locus YGL248W, strain PDE1, active compounds read low 1.01 | S. cerevisiae deletion strains, locus YGR135W, strain pre9, active compounds read low 1.02 | S. cerevisiae deletion strains, locus YGR229C, strain SMI1, active compounds read low 0.998 | S. cerevisiae deletion strains, locus YGR252W, strain gcn5, active compounds read low 1.04 | S. cerevisiae deletion strains, locus YHR030C, strain SLT2, active compounds read low 0.995 | S. cerevisiae deletion strains, locus YHR079C, strain IRE1 (second series), active compounds read low 0.988 | S. cerevisiae deletion strains, locus YHR094C, strain hxt1, active compounds read low 0.989 | S. cerevisiae deletion strains, locus YHR129C, strain ARP1, active compounds read low 0.99 | S. cerevisiae deletion strains, locus YHR200W, strain rpn10, active compounds read low 1.01 | S. cerevisiae deletion strains, locus YIL066C, strain RNR3, active compounds read low 1.01 | S. cerevisiae deletion strains, locus YIL073C, strain SPO22, active compounds read low 1.06 | S. cerevisiae deletion strains, locus YIL125W, strain kgd1, active compounds read low 0.997 | S. cerevisiae deletion strains, locus YIR030C, strain dcg1, active compounds read low 0.992 | S. cerevisiae deletion strains, locus YJL095W, strain BCK1, active compounds read low 1.03 | S. cerevisiae deletion strains, locus YJL134W, strain LCB3, active compounds read low 0.988 | S. cerevisiae deletion strains, locus YJL168C, strain set2, active compounds read low 0.995 | S. cerevisiae deletion strains, locus YJL187C, strain SWE1 (second series), active compounds read low 0.996 | S. cerevisiae deletion strains, locus YJR043C, strain POL32, active compounds read low 0.989 | S. cerevisiae deletion strains, locus YJR075W, strain HOC1, active compounds read low 1.01 | S. cerevisiae deletion strains, locus YKL009W, strain mrt4, active compounds read low 0.931 | S. cerevisiae deletion strains, locus YKL068W, active compounds read low 0.996 | S. cerevisiae deletion strains, locus YKL085W, strain MDH1 (second series), active compounds read low 0.999 | S. cerevisiae deletion strains, locus YKL085W, strain MDH1, active compounds read low 0.999 | S. cerevisiae deletion strains, locus YKR001C, strain vps1, active compounds read low 1 | S. cerevisiae deletion strains, locus YLR039C, strain RIC1, active compounds read low 0.995 | S. cerevisiae deletion strains, locus YLR058C, strain SHM2, active compounds read low 1 | S. cerevisiae deletion strains, locus YLR102C, strain apc9, active compounds read low 0.996 | S. cerevisiae deletion strains, locus YLR262C, strain YPT6, active compounds read low 1.02 | S. cerevisiae deletion strains, locus YLR268W, strain sec22, active compounds read low 0.96 | S. cerevisiae deletion strains, locus YLR330W, strain CHS5, active compounds read low 1.01 | S. cerevisiae deletion strains, locus YLR342W, strain FKS1 (second series), active compounds read low 1.01 | S. cerevisiae deletion strains, locus YLR371W, strain rom2, active compounds read low 0.99 | S. cerevisiae deletion strains, locus YLR418C, strain cdc73, active compounds read low 0.999 | S. cerevisiae deletion strains, locus YML016C, strain PPZ1, active compounds read low 0.985 | S. cerevisiae deletion strains, locus YML032C, strain rad52, active compounds read low 1.03 | S. cerevisiae deletion strains, locus YML124C, strain tub3, active compounds read low 1 | S. cerevisiae deletion strains, locus YMR078C, strain ctf18, active compounds read low 0.988 | S. cerevisiae deletion strains, locus YMR223W, strain ubp8, active compounds read low 1.01 | S. cerevisiae deletion strains, locus YMR307W, strain GAS1, active compounds read low 0.971 | S. cerevisiae deletion strains, locus YNL067W, strain RPL9B, active compounds read low 1.01 | S. cerevisiae deletion strains, locus YNL233W, strain BNI4, active compounds read low 0.987 | S. cerevisiae deletion strains, locus YNL250W, strain rad50, active compounds read low 0.989 | S. cerevisiae deletion strains, locus YNL271C, strain bni1, active compounds read low 0.983 | S. cerevisiae deletion strains, locus YNL298W, strain CLA4, active compounds read low 0.968 | S. cerevisiae deletion strains, locus YNL307C, strain MCK1, active compounds read low 0.98 | S. cerevisiae deletion strains, locus YNL322C, strain KRE1, active compounds read low 0.999 | S. cerevisiae deletion strains, locus YNR052C, strain pop2, active compounds read low 0.996 | S. cerevisiae deletion strains, locus YOL006C, strain TOP1, active compounds read low 0.972 | S. cerevisiae deletion strains, locus YOL012C, strain htz1 0.734 | S. cerevisiae deletion strains, locus YOL147C, strain pex11, active compounds read low 0.989 | S. cerevisiae deletion strains, locus YOR061W, strain CKA2, active compounds read low 0.991 | S. cerevisiae deletion strains, locus YOR069W, strain VPS5, active compounds read low 0.985 | S. cerevisiae deletion strains, locus YOR136W, strain idh2, active compounds read low 0.966 | S. cerevisiae deletion strains, locus YOR144C, strain elg1, active compounds read low 0.996 | S. cerevisiae deletion strains, locus YOR184W, strain ser1, active compounds read low 0.982 | S. cerevisiae deletion strains, locus YOR316C, strain cot1, active compounds read low 0.992 | S. cerevisiae deletion strains, locus YPL055C, strain LGE1, active compounds read low 0.999 | S. cerevisiae deletion strains, locus YPR119W, strain clb2, active compounds read low 0.992 | S. cerevisiae deletion strains, locus YPR141C, strain kar3, active compounds read low 0.987 | S. cerevisiae deletion strains, locus YPR163C, strain tif3, active compounds read low 1 | S. cerevisiae deletion strains, locus YPR167C, strain met16, active compounds read low 0.985 | S. cerevisiae deletion strains, strain wtn01, active compounds read low 0.958 | S. cerevisiae strains, strain wild type, active compounds read low 1
